Screens as filed in PubChem BioAssay.
Compounds with a hit are over-represented: about 15% of the library has one in this group of screens.
Sm TGR block: S. mansoni TGR enzyme inhibition. Q962Y6. purified TGR, DTNB reduction, TNB absorbance 405 nm. Potency, µM (series often up to 114 µM), for inactives: top-dose activity change, negative = inhibition, usual class: inhibitors. actives 3% (n = 360,000). AID 485364; note: potency is the fitted concentration of half-maximal effect; % is set by controls: 0 for no effect and ±100 for the full control effect; nearly all actives have a fitted effect of over 60% in size
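First, TGR (20 nM dispensed) and NADPH were mixed with compound. Second, a 15 min room-temperature incubation followed. Third, further NADPH and then DTNB were added to start the reaction. Finally, TNB absorbance was monitored kinetically.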
Pf growth 48h: P. falciparum growth inhibition at 48 hours (one generation). actives 5.9% (n = 310,000). P. falciparum luciferase growth in erythrocytes, 48 h. AID 504832. Potency, µM (series often up to 28.7 µM), for inactives: top-dose activity change, negative = inhibition, usual class: inhibitors; note: potency is the fitted concentration of half-maximal effect; % is set by controls: 0 for no effect and ±100 for the full control effect
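Erythrocytes infected with P. falciparum carrying an integrated firefly luciferase reporter (2% hematocrit, 0.1% parasitemia final) were exposed to compounds in RPMI 1640 with 0.5% Albumax at 37 C, 5% CO2. Growth inhibition was scored as reduced luminescence.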
Pf growth 96h: inhibits malaria parasite growth, 96 h; P. falciparum luciferase reporter growth, 96 h; actives 6.9% (n = 320,000); Potency, µM (doses to about 28.7 µM), without a hit: at the highest dose activity change, negative = inhibition, actives largely listed as inhibitors; note: potency is the fitted concentration of half-maximal effect; % is set by controls: 0 for no effect and ±100 for the full control effect
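Compounds incubated with erythrocytes infected by luciferase-expressing P. falciparum (2% hematocrit, 0.05% parasitemia final) for 96 hours, 37 C in 5% CO2. Growth inhibition scored as decreased luciferase luminescence.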
HCMV inh: blocks human cytomegalovirus replication; actives 4.5% (n = 410,000); activity change, negative = inhibition, % at 57.5 µM; HFF cells, HCMV-luciferase reporter, 72 h; hits give low values; in the data active = activity change below about -60%; inconclusive = no clear call, values can overlap the other calls; inactive = above about -39%; note: % is set by controls: 0 for no effect and ±100 for the full control effect
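HFF cells seeded 16 h at 37C, treated with compounds, infected with luciferase-reporter HCMV at MOI 1 PFU/cell; luciferase read at 72 h post infection, normalized to buffer-only and Salinomycin controls.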
SARS PLP yeast: blocks SARS-CoV papain-like protease in a yeast assay; S. cerevisiae expressing SARS-CoV PLpro, growth rescue; Potency, µM (series often up to 32.9 µM), for the others: at the top dose activity, positive = growth rescue, actives largely listed as activators; actives 0.19% (n = 330,000); calls by dose curve; note: potency is the fitted concentration of half-maximal effect; 0% is about no effect; nearly all actives have a fitted effect of over 55% in size
HCV inhibitor: inhibitors of hepatitis C virus infection. Huh7.5.1 HCVcc-Cre infection, luciferase reporter, 44 h. Potency, µM (series often up to 41.8 µM), for inactives: at the highest dose activity change, negative = inhibition, most hits filed as inhibitors. actives 3.4% (n = 340,000); note: potency is the fitted concentration of half-maximal effect; % is set by controls: 0 for no effect and ±100 for the full control effect
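Luciferase read-out (15 sec integration) after a 15 min room-temperature substrate step quantifies HCVcc-Cre infection. Cells, 1,000 per well, had compound added 4 h post-plating, then virus at ~0.5 moi, and were cultured 44 h.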
Active calls of the source: *; [ ] = dose if it differs, or a comment. Unless noted, calls come from the whole dose curve; as a rule, active = well fitted curve in the direction sought with a large enough effect; inconclusive = small, poorly fitted or top-dose-only effect, or another doubt; inactive = no such curve, though single readings can be large; an effect the other way counts as inactive or inconclusive.

`CC1=Nc2ccccc2N=C(NC(=O)c2ccccc2)C1c1ccc(Cl)cc1` (stereo not given) gave Sm TGR block -3%, Pf growth 48h inconclusive, Pf growth 96h -29%, HCMV inh -63*, SARS PLP yeast -2% and HCV inhibitor -24%.
Screening CCOc1ccc(NC(=S)NCc2cccnc2)cc1 returned Sm TGR block inconclusive, Pf growth 48h 46%, Pf growth 96h 6%, HCMV inh -7, SARS PLP yeast 0% and HCV inhibitor 8%.
CCOC(=O)Cn1cc(/C=C/[N+](=O)[O-])c2ccccc21 was read as Pf growth 48h inconclusive, Pf growth 96h 49%, HCMV inh -74*, SARS PLP yeast -5% and HCV inhibitor inconclusive.
`O=C(Cc1ccc(F)cc1)OCC(=O)c1cc2ccccc2o1` gave Sm TGR block 0%, Pf growth 48h 13%, Pf growth 96h -9%, HCMV inh -6, SARS PLP yeast inconclusive and HCV inhibitor 6%.
`COc1cccc(-c2nc(NCc3ccco3)c3ccccc3n2)c1O` gave Sm TGR block 12%, Pf growth 48h inconclusive, Pf growth 96h inconclusive, HCMV inh 41, SARS PLP yeast 8% and HCV inhibitor inconclusive.
`C#CCNC(=O)C1=C[C@H](c2csc3ccccc23)C[C@H](OCCCCO)O1` gave Sm TGR block 45µM*, Pf growth 48h inconclusive, Pf growth 96h inconclusive, HCMV inh -38, SARS PLP yeast -2% and HCV inhibitor 25%.
Screening COc1cc(NC(=O)c2cccc(C)c2)c(OC)cc1NC(=O)CN1CCCCC1 returned Sm TGR block 0%[57.1 µM], Pf growth 48h -25%, Pf growth 96h 20%, HCMV inh -8, SARS PLP yeast -1% and HCV inhibitor inconclusive.
Screening Cc1ccc(-n2nc(C(=O)N3CCCCC3)c(=O)n(C)c2=O)cc1 returned Sm TGR block 10% and HCMV inh 6.
CCN1CCC(Nc2ccnc3cc(Cl)ccc23)CC1 was read as Sm TGR block 6%, Pf growth 48h 0.033µM*, Pf growth 96h 0.0041µM*, HCMV inh -90*, SARS PLP yeast -2% and HCV inhibitor -2%.
For O=C(Nc1nnc([C@@H]2C[C@H](O)[C@@H](CO)O2)s1)c1c(F)cccc1F the results were HCMV inh -17.
`Oc1ccc(-c2nc3ccc(Cl)cn3c2Nc2ccc(Cl)cc2)cc1` gave Sm TGR block 0% and HCMV inh inconclusive.
CCC1OC(=O)CC(O)C(C)[C@@H](O[C@@H]2OC(C)[C@H](O[C@@H]3C[C@@](C)(O)C(O)C(C)O3)C(N(C)C)C2O)[C@H](CC=O)CC(C)C(=O)/C=C/C(C)=C/[C@@H]1COC1OC(C)C(O)C(OC)[C@@H]1OC (stereo not given in full) was read as Pf growth 48h inconclusive and Pf growth 96h 0.76µM*.
Screening CC(=O)c1c(C)[nH]c(C(=O)CSc2nnc(-c3ccc(Cl)cc3)n2CC2CCCO2)c1C (stereo not given) returned Sm TGR block -6%, Pf growth 96h 5.9µM*, HCMV inh -2, SARS PLP yeast 11% and HCV inhibitor inconclusive.
CCN(C(=O)c1cn(-c2cccc(OC)c2)c(=O)c2ccccc12)c1ccccc1C was read as Sm TGR block 6% and HCMV inh -70*.
`COc1ccc(-c2noc(CCC(=O)N3CCN(c4ccccc4Br)CC3)n2)cc1` gave HCMV inh -5, SARS PLP yeast -8% and HCV inhibitor -41%.
Screening CC(C)C(=O)N1c2ncnn2C2(CCCCC2)[C@@H]2CCCC[C@@H]21 returned Sm TGR block -23% and HCMV inh -111*.
For CCCCCC(=O)Nc1ccccc1N1CCOCC1 the results were Sm TGR block 26%, Pf growth 48h -4%, Pf growth 96h 23%, HCMV inh -6, SARS PLP yeast 7% and HCV inhibitor 9%.
For Cc1ccc(NC(=O)CSc2ccc3nnc(-c4ccccn4)n3n2)cc1 the results were Sm TGR block -7%, Pf growth 48h inconclusive, Pf growth 96h 13µM*, HCMV inh -33, SARS PLP yeast 0% and HCV inhibitor -7%.
Screening O=C1NCCN(Cc2ccoc2)C1CC(=O)N(Cc1ccccc1)CC1CCC1 (stereo not given) returned Sm TGR block 10µM*, Pf growth 48h 16%, Pf growth 96h inconclusive, HCMV inh -27, SARS PLP yeast 0% and HCV inhibitor 7%.
COCCNS(=O)(=O)c1ccc(-c2ccc(C)cc2)cc1 was read as Sm TGR block 0%, Pf growth 48h 8%, HCMV inh -64*, SARS PLP yeast -4% and HCV inhibitor inconclusive.
For CSc1ccc(S(=O)(=O)N2CCC(C(=O)NCc3ccco3)CC2)cc1 the results were Sm TGR block -4%, Pf growth 48h 1.7µM*, Pf growth 96h inconclusive, HCMV inh -28, SARS PLP yeast 16% and HCV inhibitor 4%.
For [O-]/[N+](=C\c1ccc(OC(F)F)cc1)c1ccccc1 the results were Sm TGR block 2%, Pf growth 48h inconclusive, Pf growth 96h -2%, HCMV inh -16, SARS PLP yeast -5% and HCV inhibitor 22%.
For O=[N+]([O-])c1cc(S(=O)(=O)N2CCCC2)ccc1NCCCN1CCOCC1 the results were Sm TGR block 0%, Pf growth 48h -11%, Pf growth 96h inconclusive, HCMV inh 2, SARS PLP yeast 6% and HCV inhibitor -2%.
For COc1ccc(C(=O)CSc2nncn2C)cc1 the results were Sm TGR block -5%, Pf growth 48h 10%, HCMV inh 45, SARS PLP yeast 5% and HCV inhibitor 15%.
CCOc1ccc(C(C(=O)NCC2CCCO2)N(C(=O)c2snc(C(N)=O)c2N)c2ccccc2F)cc1 (stereo not given) was read as Sm TGR block -1%, Pf growth 48h inconclusive, Pf growth 96h inconclusive, HCMV inh 12, SARS PLP yeast -1% and HCV inhibitor inconclusive.
Screening COc1ccc(OC)c(NC(=O)C2(C)CCN2CCOc2ccccc2)c1 (stereo not given) returned HCMV inh -27.
For O=c1cc(C(F)(F)F)[nH]c2c(C(F)(F)F)cccc12 the results were Sm TGR block -1%, Pf growth 48h 10%, Pf growth 96h -17%, SARS PLP yeast -79% and HCV inhibitor -28%.
